# About 14,000 (4.5%) of roughly 310,000 compounds showed an effect of 50% or more. Effects have a minus sign here. This is one part of a sample in which strong results are shown more often than they occur.
# Target: human ether-à-go-go-related gene (hERG) potassium channel (human, UniProt Q12809)
# Test: primary screen, population patch clamp on CHO cells stably expressing hERG; higher = less effect of the substance
# 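Further: peak tail current of the secondary pulse compared with the same well before compound.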
# Sequence of human ether-à-go-go-related gene (hERG) potassium channel (Q12809 whole entry, looked up): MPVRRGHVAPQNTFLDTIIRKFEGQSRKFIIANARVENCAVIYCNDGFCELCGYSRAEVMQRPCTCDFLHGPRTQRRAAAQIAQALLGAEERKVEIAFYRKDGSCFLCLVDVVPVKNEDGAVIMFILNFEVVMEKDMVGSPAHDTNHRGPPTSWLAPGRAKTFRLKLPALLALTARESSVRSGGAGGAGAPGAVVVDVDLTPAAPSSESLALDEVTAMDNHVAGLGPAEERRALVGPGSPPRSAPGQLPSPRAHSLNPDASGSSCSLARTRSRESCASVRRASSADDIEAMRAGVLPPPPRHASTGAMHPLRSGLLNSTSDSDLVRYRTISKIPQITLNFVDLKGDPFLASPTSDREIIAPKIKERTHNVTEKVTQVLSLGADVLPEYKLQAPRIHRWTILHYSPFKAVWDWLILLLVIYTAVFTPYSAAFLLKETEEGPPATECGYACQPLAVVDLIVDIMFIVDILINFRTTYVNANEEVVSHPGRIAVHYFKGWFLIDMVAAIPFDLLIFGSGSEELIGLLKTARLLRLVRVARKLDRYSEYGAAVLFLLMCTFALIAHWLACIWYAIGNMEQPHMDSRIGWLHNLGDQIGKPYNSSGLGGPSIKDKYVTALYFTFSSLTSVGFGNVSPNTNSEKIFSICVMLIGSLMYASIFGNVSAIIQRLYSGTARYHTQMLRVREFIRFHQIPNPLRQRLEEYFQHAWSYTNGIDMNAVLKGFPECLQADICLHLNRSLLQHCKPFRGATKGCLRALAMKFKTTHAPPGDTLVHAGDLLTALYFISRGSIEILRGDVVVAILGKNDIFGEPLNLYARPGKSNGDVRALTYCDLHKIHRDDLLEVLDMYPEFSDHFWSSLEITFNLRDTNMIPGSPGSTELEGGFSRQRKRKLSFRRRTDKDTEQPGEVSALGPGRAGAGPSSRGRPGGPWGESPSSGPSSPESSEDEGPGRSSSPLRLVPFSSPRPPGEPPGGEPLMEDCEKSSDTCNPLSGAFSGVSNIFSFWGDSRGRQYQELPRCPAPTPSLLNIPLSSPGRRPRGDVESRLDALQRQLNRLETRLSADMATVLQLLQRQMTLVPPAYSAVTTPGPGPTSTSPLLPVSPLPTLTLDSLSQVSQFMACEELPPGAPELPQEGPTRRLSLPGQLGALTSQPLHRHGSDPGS
row,SMILES,"hERG current change (%, negative = inhibition) at 10uM"
1,O=C(NCC(=O)N1CCN(c2cccc(Cl)c2)CC1)c1ccc(Br)o1,-78.4%
2,O=C(NCC(c1cccnc1)N1CCN(c2ccc(F)cc2)CC1)c1ccc2c(c1)OCO2 (stereo not shown),-65.3%
3,CCN1CCCC1CNC(=O)c1cc2c(-c3cccc(OC)c3)nn(C)c2s1 (stereo not shown),-46.3%
4,CC(C)=NN1C(c2nonc2N)=NOC1(C)C,6.47%
5,CCN(Cc1ccncc1)C(=O)c1cc(COc2c(F)cccc2F)on1,-36%
6,CC(C)CCn1c(=O)c2c(nc3n2CCCN3Cc2ccccc2)n(C)c1=O,-37.7%
7,NCC/C=C1/c2ccccc2CSc2ccccc21.O=C(O)/C=C\C(=O)O,-3.76%
8,Cn1nc(C(=O)NCCCN2CCCCC2)c2c1-c1ccccc1S(=O)(=O)C2,-0.878%
9,CC1=Nn2c(nnc2-c2ccco2)SC1,-3.87%
10,COc1ccc(N2CC(C(=O)Nc3ccc(S(=O)(=O)N4CCOCC4)cc3)CC2=O)cc1 (stereo not shown),13.4%
11,O=C(COC(=O)/C=C/c1cccc(C(F)(F)F)c1)NCCN1C(=O)CSC1=O,-28.1%
12,CC(=O)N(CCCN(C)C)c1nc2ccc(C)cc2s1.Cl,-7.07%
13,Cc1ccccc1Nc1nc(N)nc(COC(=O)CCNS(=O)(=O)c2ccccc2)n1,-9.32%
14,COc1ccc(N2CCN(C(=O)c3cccc(NC(=O)c4ccco4)c3)CC2)cc1,-43.8%
15,CCOc1ccc(N2CC(C(=O)NNC(=O)c3ccc(F)cc3)CC2=O)cc1 (stereo not shown),-25.4%
16,CCO[C@@H]1OC(C(=O)N2CCOCC2)=C[C@H](c2cn(C(C)=O)c3ccccc23)[C@H]1CCCO,-20.3%
17,CCOC(=O)Cc1nnc(NC(=O)c2ncn[nH]2)s1,-9.4%
18,COCCNC(=O)/C(=C/c1ccccc1Cl)c1ccccc1,-0.406%
19,COc1ccc(NC(=O)CSc2nc3ccccc3nc2N2CCCC2)c(OC)c1,24.1%
20,O=C(NCc1ccncc1)c1cn(-c2ccccc2)nc1-c1cccnc1,-62%
21,Cc1nnc(SCC(=O)Nc2cccc([N+](=O)[O-])c2)n1CC1CCCO1 (stereo not shown),-13%
22,CCOC(=O)c1sc(NC(=O)C(CC)Sc2nnc3c4ccccc4n(CC)c3n2)nc1C (stereo not shown),-59.4%
23,COc1ccc(N2CCN(C3CCCN(Cc4cccc(C)c4)C3)CC2)cc1 (stereo not shown),-32.8%

row,SMILES,"hERG current change (%, negative = inhibition) at 10uM"
1,O=C(CSc1nc(O)cc(=O)[nH]1)C1CC1,7.82%
2,Cc1ccc(C2=NCCn3c2c2ccc(C(F)(F)F)cc2[n+]3[O-])cc1,-26.2%
3,CCOC(=O)C1(Cc2ccccc2C(F)(F)F)CCN(C(=O)c2cc(C(C)=O)n[nH]2)CC1,-57.2%
4,O=C(c1ccccc1Oc1ccc([N+](=O)[O-])cc1)N1CCOCC1,-52%
5,CCOCCCn1c(=N)c(S(=O)(=O)c2ccccc2)cc2c(=O)n3cc(C)ccc3nc21,-19.1%
6,CCN1CCN(c2ccc(N3CCN(S(=O)(=O)c4cc([N+](=O)[O-])ccc4C)CC3)nn2)CC1,-54.4%
7,COc1ccc(S(=O)(=O)NCCc2cn3nc(C)c(C)nc3n2)cc1F,3.38%
8,COC1CCCN(C(=O)c2ccc(OC3CCN(CCc4ccccc4)CC3)cc2)C1 (stereo not shown),-11.6%
9,Cc1cccc(CN2CCN(CC(=O)NCc3ccc(F)cc3)C2=O)c1,-13.6%
10,O=C(NCCN1CCN(Cc2ccccc2)CC1)c1ccc(CS(=O)(=O)c2ccc(Br)cc2)o1,-79.8%
11,Cc1occc1-c1nnc(SCC(=O)N2CCN(c3ccc(F)cc3)CC2)n1C,-58.5%
12,CCc1nn(CC(=O)N2CCN(c3cc(C)ccc3C)CC2)c(=O)c2cc3occc3n12,13%
13,CN(C)CCCN(C(=O)c1ccc(S(=O)(=O)N2CCCc3ccccc32)cc1)c1nc2ccc(F)cc2s1.Cl,-17.1%
14,Cc1ccc(-c2csc(NC(=O)C3CC(=O)N(Cc4ccco4)C3)n2)cc1 (stereo not shown),-25.5%
15,COc1cccc(NC(=O)COc2ccc(C(=O)N3CCN(C)CC3)cc2)c1,15.8%
16,CCCC(=O)Nc1cccc(NC(=O)c2cccc([N+](=O)[O-])c2C)c1,-12.8%
17,CCCCOC(=O)C[N+](C)(C)CCOC1CC2CCC1(C)C2(C)C.[Br-] (stereo not shown),-52.7%
18,c1ccc(Cn2c(-c3ccco3)nc3nc4ccccc4nc32)cc1,6.13%
19,CCOc1ccc(CNC(=O)C2CCN(c3nn4c(=O)cc(C)nc4s3)CC2)cc1,-45.8%
20,CN(C)CCCNc1ncnc2scc(-c3ccccc3)c12.O=C(O)C(=O)O,-27.9%
21,CCN(CC)S(=O)(=O)c1ccc(OC)c(NC(=O)CSc2ccccc2)c1,-72.9%
22,CC(=O)O[C@@H]1/C=C/[C@](C)(O)C[C@@H](C)C/C=C/[C@H]2[C@@H]3O[C@]3(C)[C@@H](C)[C@H]3[C@H](Cc4ccccc4)NC(=O)[C@@]312,16%
23,Cn1c(=O)c2c(nc(SCCN3CCOCC3)n2C)n(C)c1=O,16.9%

# Source: PMC4336329 (PLoS ONE, 2015)
